Sampled rows, rich in hits. Any-hit rate of the full collection: about 0.77%.
PKM2 activator: activators of human pyruvate kinase M2. P14618. purified PKM2, Kinase-Glo ATP luminescence, activation; response scale: 0% is enzyme alone, no compound. Potency, µM (top dose mostly 57.5 µM), for the others: top-dose activation, usual class: activators. hit rate 0.34% among 260,000; further: potency means the concentration at half of the fitted maximal effect; on the % scale 0 is the no-effect control and ±100 the full control effect; nearly all actives have a fitted effect of over 55% in size
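ATP formation by purified human PK-M2, quantified via coupled luciferase luminescence after 1 h at room temperature with 0.1 mM ADP and 0.5 mM PEP final.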
GoLoco inh red: inhibitors of human Gai1-RGS12 GoLoco interaction (red fluorophore); hit rate 0.44% among 230,000; P63096; Gai1:RGS12 GoLoco peptide FP, rhodamine, 10 min; Potency, µM (titrated, usually from 61.6 µM), for the others: at the highest dose activity, negative = inhibition, actives largely listed as inhibitors; active means well fitted inhibition curve with a large enough effect, not every such curve was filed as active; inactive means no such curve, though single readings can be large or run the other way; further: potency means the concentration at half of the fitted maximal effect; on the % scale 0 is the no-effect control and ±100 the full control effect; nearly all actives have a fitted effect of over 30% in size
Vif-APOBEC3G blk: Vif-A3G binding inhibition | HeLa A3G-eYFP + Vif (tagged APOBEC3G with the HIV-1 protein that degrades it), YFP fluorescence, overnight | Potency, µM (doses to about 46.1 µM), for inactives: top-dose activity, negative = active, actives largely listed as inhibitors | hit rate 0.076% among 410,000 | AID 602310; further: potency means the concentration at half of the fitted maximal effect; on the % scale 0 is the no-effect control and ±100 the full control effect; nearly all actives have a fitted effect of over 60% in size
Target sequence (Q9HC16 whole entry, looked up): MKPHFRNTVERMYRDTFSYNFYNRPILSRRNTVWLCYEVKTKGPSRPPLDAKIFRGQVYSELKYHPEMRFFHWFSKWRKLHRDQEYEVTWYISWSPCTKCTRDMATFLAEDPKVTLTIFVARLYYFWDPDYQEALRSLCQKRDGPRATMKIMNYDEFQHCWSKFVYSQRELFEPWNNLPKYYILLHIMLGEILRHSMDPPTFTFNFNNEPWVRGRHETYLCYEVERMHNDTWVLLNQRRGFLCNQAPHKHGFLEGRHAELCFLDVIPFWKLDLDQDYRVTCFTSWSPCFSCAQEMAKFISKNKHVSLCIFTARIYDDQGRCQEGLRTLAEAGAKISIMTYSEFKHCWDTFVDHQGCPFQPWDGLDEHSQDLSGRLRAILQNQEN
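Read-out is eYFP fluorescence (Ex 488/Em 500-530) from Vif-expressing HeLa A3G-eYFP cells; more signal means A3G escaped Vif-mediated degradation. Cells plated overnight, compound pinned in, incubated overnight at 37 deg C.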
Vif-APOBEC3F blk: inhibitors of Vif-A3F interaction | Potency, µM (highest dose often 46.1 µM), for inactives: at the top dose activity, negative = active | AID 602313 | hit rate 0.2% among 390,000 | HeLa A3F-eYFP + Vif (tagged APOBEC3F with the HIV-1 protein that degrades it), YFP fluorescence increase; further: potency means the concentration at half of the fitted maximal effect; % of control where 0% means no effect; nearly all actives have a fitted effect of over 65% in size
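Fluorescence increase (Ex 488/Em 500-530) after overnight compound treatment at 37 deg C flags inhibition of Vif-driven A3F-eYFP loss in stable HeLa A3F-eYFP/Vif cells seeded overnight beforehand.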
GCN5L2 inh: inhibitors of human GCN5L2 histone acetyltransferase. Q92830. GCN5L2 HAT assay, ThioGlo1 CoA-SH fluorescence. Potency, µM (titrated, usually from 58.9 µM), for inactives: top-dose activity change, negative = inhibition, hits mostly inhibitors. hit rate 0.21% among 390,000. AID 504327; further: potency means the concentration at half of the fitted maximal effect; on the % scale 0 is the no-effect control and ±100 the full control effect
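Fluorescence readout, Ex340nm/Em540nm: ThioGlo1 (50uM final) reacts with free CoA thiol released as 20nM GCN5L2 acetylates H3(1-25) peptide (75uM) using acetyl-CoA (70uM). Compound and enzyme sat 15 min beforehand; 20 min room-temperature reaction.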
IL-2 act: activators of IL-2 | IL-2 activation reporter assay, cell-based qHTS; stimulated with anti-CD3/CD4/CD28 beads; in transgenic mouse T cells | activation, % (series mostly up to about 46 µM) | hit rate 0.065% among 360,000; in the data active means activation above about 50%; inconclusive means mostly about 30% to 49%; further: 0% is about no effect
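Using fluorescent plate cytometry, EGFP and DsRed are detected in transgenic mouse T cells stimulated 18 h at 37 degrees C with antibody-coated beads after 60 min compound pretreatment.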
* = called active by the depositor; ? = inconclusive; / = no result given; [ ] = another dose, or the depositor's remark. Unless noted, the call rests on the fitted dose curve; in most records, active means well fitted curve in the direction sought with a large enough effect; inconclusive means small, poorly fitted or top-dose-only effect, or another doubt; inactive means no such curve, though single readings can be large; an effect the other way counts as inactive or inconclusive.

SMILES | PKM2 activator | GoLoco inh red | Vif-APOBEC3G blk | Vif-APOBEC3F blk | GCN5L2 inh | IL-2 act
COc1ccc(C(c2nnnn2C2CCCC2)N2CCC3(CC2)C(=O)NCN3c2ccccc2)cc1 (stereo unspecified) | / | / | -7% | / | / | -1
O=C1NC(=O)N(c2ccc3c(c2)OCO3)C(=O)/C1=C/c1ccsc1 | 9% | 3% | -2% | -7% | 4% | 0
COP(=S)(OC)SCn1nnc2ccccc2c1=O | / | 2% | 0% | -9% | 40µM* | -1
CCCCCCCCCC[n+]1cccc([C@@H]2CCCN2C)c1 | / | / | / | / | 8.9µM* | /
Cc1cccc(N2C(=O)NC(=O)/C(=C/c3ccc([N+](=O)[O-])o3)C2=O)c1 | -23% | 23% | -11% | -29% | 25µM* | 0
COc1ccc(CN2C(=O)NC(=O)/C(=C/c3ccc([N+](=O)[O-])o3)C2=O)cc1 | 5% | 214% | / | / | 22µM* | /
O=c1oc2ccccc2c(O)c1C(c1ccc([N+](=O)[O-])cc1)c1c(O)c2ccccc2oc1=O | 29% | 7% | -15% | 3% | 22µM* | 0
CC(C)c1ccc(C(c2c(O)c3ccccc3oc2=O)c2c(O)c3ccccc3oc2=O)cc1 | / | 8%[14.2 µM] | -21% | ? | / | -2
COc1ccc(-c2ccc3c(c2)CN(C(=O)NC2CCCCC2)Cc2cnnn2-3)cc1 | / | / | -18% | / | / | 0
C[C@@H]1C[C@H](C)C[C@H](C)[C@@H](O)CC(=O)O[C@H]([C@H]2CCC[C@H]2C(=O)O)C/C=C/C=C(/C#N)[C@H](O)[C@@H](C)C1 | / | / | / | / | 20% | /
Cn1c(O)c(/C=N/NC(=O)c2ccncc2)c(=O)n(C)c1=S | 6% | 106% | -18% | -9% | -17% | 2
CC[n+]1c(SC)ccc2cc(OC)ccc21 | -7% | 10µM* | -7% | -11% | 0% | 0
Oc1c(Br)cc(Br)cc1Br | / | 4% | 0% | 3% | 2% | 0
C[C@@H]1O[C@H](C[N+](C)(C)C)CS1 | / | 32µM* | / | / | ? | /
CCCCCCCCCCCOC(=O)c1ccccc1C(=O)OCCCCCCCCCCC | / | 9% | / | / | / | /
CN(C)C1C(=O)C(C(N)=O)=C(O)[C@@]2(O)C(=O)C3=C(O)c4c(O)cccc4[C@@](C)(O)C3CC12 (stereo partly specified) | / | 35µM* | / | / | -3% | /
C=CC(C)C(C(=O)c1ccccc1)N(C)C (stereo unspecified) | / | 1% | 3% | 3% | 2% | 1
CCC1=Nc2cc(C(=O)N3CCC4(CC3)OCCO4)ccc2Sc2ccc(C)cc21 | / | / | 1% | -9% | 1% | -1
COc1ccc(OC)c(N2C(=O)/C(=C/c3ccco3)C(=O)NC2=S)c1 | / | / | 1% | 5% | 13µM* | 0
C/C=C1/CC(C)C(C)(O)C(=O)OCC2CCN3CCC(OC1=O)C23 (stereo unspecified) | -1% | 10% | 0% | -12% | -4% | -2
Cc1ccc(-n2c(/C=C/c3ccccc3)nc3ccccc3c2=O)cc1C | / | / | -6% | 2% | 14% | /
CCC(C)N1C(=O)/C(=C\c2cc3c4c(c2)CCCN4CCC3)C(=O)NC1=S (stereo unspecified) | 0% | 228% | -9% | -28% | -21% | -1
CN1CCN(c2ccc(/C=C3\C(=O)NC(=S)N(c4cccc(Br)c4)C3=O)o2)CC1 | 2% | 272% | 22µM* | 25µM* | -1% | 8
CNc1ccc2oc(C[C@@H]3OC4(CC[C@@H]3C)O[C@H]([C@@H](C)C(=O)c3ccc[nH]3)[C@H](C)C[C@H]4C)nc2c1C(=O)O (stereo partly specified) | / | 2% | / | / | 25µM* | /
CCn1c(O)c(/C=N/NC(=O)c2ccncc2)c(=O)n(CC)c1=S | -19% | 195% | ? | 7.9µM* | -8% | 2
CC1Oc2cc3c(-c4c(O)cc(O)c5c(O)c6c(cc45)OC(C)C(C)C6=O)c(O)cc(O)c3c(O)c2C(=O)C1C (stereo unspecified) | 2% | 3% | ? | -4% | 25µM* | -1
C[C@]12CC[C@@H]3c4ccc(O)c(O)c4CC[C@H]3[C@@H]1CC[C@@H]2O | ? | -15% | ? | ? | -11% | 1
O=C1c2cccc3cccc(c23)C(=O)N1/N=C/c1c(O)n(-c2ccccc2)c(=O)[nH]c1=O | 0% | 16µM* | 4% | -11% | -11% | -1

Screens as filed in PubChem.
